Measured values: paper PMC9838217, “Structure of SALL4 zinc finger domain reveals link between AT-rich DNA binding and Okihiro syndrome”
Residue numbers refer to the chain shown, from its start.

Experiments:
Test in all cases: HT-SELEX; high values mean tight binding
Conditions in all cases: protein: recombinant; vector His6-GST; dsDNA, one strand shown
SALL4 ZFC4 WT (HT-SELEX) = molecular target: T1, SALL4 ZFC4 WT (HT-SELEX) (Mus musculus, UniProt Q8BX22 870-940)
T1 sequence: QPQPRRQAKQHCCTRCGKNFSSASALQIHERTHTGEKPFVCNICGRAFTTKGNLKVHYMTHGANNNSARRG
Summary of the method: (§1)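 Each canonical k-mer's binding signal is its read fraction expressed as fold change over the initial random library. Reads came from MiSeq sequencing, scanned for 6-mers, after up to 6 triplicate cycles in which purified recombinant mouse SALL4 zinc finger cluster 4 (residues 870–940, 1 µg) bound library DNA (1.5 µg first cycle, 200 ng later) in 100 µl of 10 mM Tris–HCl pH 7.5, 50 mM NaCl, poly(dI-dC), DTT for 10 min at room temperature. Complexes were then Ni2+ bead-captured, washed, PCR-amplified and reselected.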

[1] = molecular target: T2, SALL4 ZFC4 R900W (HT-SELEX) (Mus musculus, UniProt Q8BX22 870-940, R900W)
T2 sequence: T1 sequence with R31W
Summary of the method: as §1

[2] = molecular target: T3, SALL4 ZFC4 G921D (HT-SELEX) (Mus musculus, UniProt Q8BX22 870-940, G921D)
T3 sequence: T1 sequence with G52D
Summary of the method: as §1

Work on ATCGGA yielded a binding signal (SALL4 ZFC4 WT (HT-SELEX)) of 0.708 ± 0.0433 fold-change vs cycle 0, a binding signal [1] of 0.804 ± 0.0524 fold-change vs cycle 0 and a binding signal [2] of 0.928 ± 0.0274 fold-change vs cycle 0.
Sequence TCAGAA has a binding signal (SALL4 ZFC4 WT (HT-SELEX)) of 1.27 ± 0.0471 fold-change vs cycle 0, a binding signal [1] of 1.37 ± 0.0562 fold-change vs cycle 0 and a binding signal [2] of 1.28 ± 0.0614 fold-change vs cycle 0.
AGTCCA gave a binding signal (SALL4 ZFC4 WT (HT-SELEX)) of 0.746 ± 0.0239 fold-change vs cycle 0, a binding signal [1] of 0.878 ± 0.0374 fold-change vs cycle 0 and a binding signal [2] of 0.929 ± 0.0398 fold-change vs cycle 0.
Sequence AGTGTC has a binding signal (SALL4 ZFC4 WT (HT-SELEX)) of 0.664 ± 0.023 fold-change vs cycle 0, a binding signal [1] of 0.81 ± 0.0199 fold-change vs cycle 0 and a binding signal [2] of 0.9 ± 0.0262 fold-change vs cycle 0.
CAAACA showed a binding signal (SALL4 ZFC4 WT (HT-SELEX)) of 1.04 ± 0.0367 fold-change vs cycle 0, a binding signal [1] of 1.17 ± 0.0357 fold-change vs cycle 0 and a binding signal [2] of 1.18 ± 0.0394 fold-change vs cycle 0.
With AAAGTC the binding signal (SALL4 ZFC4 WT (HT-SELEX)) was 1.1 ± 0.0483 fold-change vs cycle 0, the binding signal [1] was 1.25 ± 0.0636 fold-change vs cycle 0 and the binding signal [2] was 1.24 ± 0.0652 fold-change vs cycle 0.
For CCATAC, the binding signal (SALL4 ZFC4 WT (HT-SELEX)) was 0.84 ± 0.0342 fold-change vs cycle 0, the binding signal [1] was 0.88 ± 0.0149 fold-change vs cycle 0 and the binding signal [2] was 0.931 ± 0.0299 fold-change vs cycle 0.
Work on AACACT yielded a binding signal (SALL4 ZFC4 WT (HT-SELEX)) of 1.28 ± 0.027 fold-change vs cycle 0, a binding signal [1] of 1.39 ± 0.0403 fold-change vs cycle 0 and a binding signal [2] of 1.33 ± 0.0261 fold-change vs cycle 0.
Sequence GAGAAA has a binding signal (SALL4 ZFC4 WT (HT-SELEX)) of 1.28 ± 0.0744 fold-change vs cycle 0, a binding signal [1] of 1.39 ± 0.0816 fold-change vs cycle 0 and a binding signal [2] of 1.29 ± 0.0905 fold-change vs cycle 0.
GGATCA gave a binding signal (SALL4 ZFC4 WT (HT-SELEX)) of 0.841 ± 0.0365 fold-change vs cycle 0, a binding signal [1] of 0.972 ± 0.0131 fold-change vs cycle 0 and a binding signal [2] of 1.03 ± 0.0289 fold-change vs cycle 0.
GTGTCA showed a binding signal (SALL4 ZFC4 WT (HT-SELEX)) of 0.688 ± 0.0282 fold-change vs cycle 0, a binding signal [1] of 0.805 ± 0.0104 fold-change vs cycle 0 and a binding signal [2] of 0.881 ± 0.0197 fold-change vs cycle 0.
CTTCCC gave a binding signal (SALL4 ZFC4 WT (HT-SELEX)) of 0.499 ± 0.032 fold-change vs cycle 0, a binding signal [1] of 0.599 ± 0.0427 fold-change vs cycle 0 and a binding signal [2] of 0.656 ± 0.0665 fold-change vs cycle 0.
Work on GACATC yielded a binding signal (SALL4 ZFC4 WT (HT-SELEX)) of 0.75 ± 0.0336 fold-change vs cycle 0, a binding signal [1] of 0.879 ± 0.011 fold-change vs cycle 0 and a binding signal [2] of 0.967 ± 0.0135 fold-change vs cycle 0.
TACCCA showed a binding signal (SALL4 ZFC4 WT (HT-SELEX)) of 0.781 ± 0.0395 fold-change vs cycle 0, a binding signal [1] of 0.882 ± 0.0184 fold-change vs cycle 0 and a binding signal [2] of 0.886 ± 0.035 fold-change vs cycle 0.
ATCCGA gave a binding signal (SALL4 ZFC4 WT (HT-SELEX)) of 0.684 ± 0.0383 fold-change vs cycle 0, a binding signal [1] of 0.781 ± 0.0221 fold-change vs cycle 0 and a binding signal [2] of 0.89 ± 0.0142 fold-change vs cycle 0.
AGTACT was tested, and the binding signal (SALL4 ZFC4 WT (HT-SELEX)) was 1.32 ± 0.0981 fold-change vs cycle 0, the binding signal [1] was 1.45 ± 0.094 fold-change vs cycle 0 and the binding signal [2] was 1.4 ± 0.116 fold-change vs cycle 0.
In the case of GAGAAC, the binding signal (SALL4 ZFC4 WT (HT-SELEX)) is reported as 0.84 ± 0.00885 fold-change vs cycle 0, the binding signal [1] is reported as 1 ± 0.0376 fold-change vs cycle 0 and the binding signal [2] is reported as 1.04 ± 0.00942 fold-change vs cycle 0.
For ACGGAT, the binding signal (SALL4 ZFC4 WT (HT-SELEX)) was 0.764 ± 0.0238 fold-change vs cycle 0, the binding signal [1] was 0.855 ± 0.00544 fold-change vs cycle 0 and the binding signal [2] was 0.887 ± 0.0254 fold-change vs cycle 0.
ATCCGG was tested, and the binding signal (SALL4 ZFC4 WT (HT-SELEX)) was 0.352 ± 0.0195 fold-change vs cycle 0, the binding signal [1] was 0.41 ± 0.0188 fold-change vs cycle 0 and the binding signal [2] was 0.52 ± 0.0559 fold-change vs cycle 0.
For GGTGAA, the binding signal (SALL4 ZFC4 WT (HT-SELEX)) was 0.8 ± 0.0301 fold-change vs cycle 0, the binding signal [1] was 0.905 ± 0.0496 fold-change vs cycle 0 and the binding signal [2] was 0.952 ± 0.0511 fold-change vs cycle 0.
AGCAAC showed a binding signal (SALL4 ZFC4 WT (HT-SELEX)) of 0.642 ± 0.0202 fold-change vs cycle 0, a binding signal [1] of 0.736 ± 0.0162 fold-change vs cycle 0 and a binding signal [2] of 0.849 ± 0.0333 fold-change vs cycle 0.
For CCACGA, the binding signal (SALL4 ZFC4 WT (HT-SELEX)) was 0.33 ± 0.0384 fold-change vs cycle 0, the binding signal [1] was 0.407 ± 0.011 fold-change vs cycle 0 and the binding signal [2] was 0.515 ± 0.0508 fold-change vs cycle 0.
CCCATC was tested, and the binding signal (SALL4 ZFC4 WT (HT-SELEX)) was 0.471 ± 0.0121 fold-change vs cycle 0, the binding signal [1] was 0.54 ± 0.0172 fold-change vs cycle 0 and the binding signal [2] was 0.613 ± 0.034 fold-change vs cycle 0.
ACACAT gave a binding signal (SALL4 ZFC4 WT (HT-SELEX)) of 1.25 ± 0.0206 fold-change vs cycle 0, a binding signal [1] of 1.33 ± 0.0439 fold-change vs cycle 0 and a binding signal [2] of 1.32 ± 0.0216 fold-change vs cycle 0.
ACACTG was tested, and the binding signal (SALL4 ZFC4 WT (HT-SELEX)) was 0.743 ± 0.0572 fold-change vs cycle 0, the binding signal [1] was 0.877 ± 0.0574 fold-change vs cycle 0 and the binding signal [2] was 0.908 ± 0.0148 fold-change vs cycle 0.
GACTTA was tested, and the binding signal (SALL4 ZFC4 WT (HT-SELEX)) was 1.27 ± 0.0397 fold-change vs cycle 0, the binding signal [1] was 1.4 ± 0.0678 fold-change vs cycle 0 and the binding signal [2] was 1.33 ± 0.102 fold-change vs cycle 0.
AATTAA gave a binding signal (SALL4 ZFC4 WT (HT-SELEX)) of 3.49 ± 0.279 fold-change vs cycle 0, a binding signal [1] of 2.6 ± 0.189 fold-change vs cycle 0 and a binding signal [2] of 2.2 ± 0.282 fold-change vs cycle 0.
Sequence CGCTAA has a binding signal (SALL4 ZFC4 WT (HT-SELEX)) of 0.488 ± 0.0307 fold-change vs cycle 0, a binding signal [1] of 0.562 ± 0.0185 fold-change vs cycle 0 and a binding signal [2] of 0.667 ± 0.039 fold-change vs cycle 0.
With AACAAC the binding signal (SALL4 ZFC4 WT (HT-SELEX)) was 1.18 ± 0.0643 fold-change vs cycle 0, the binding signal [1] was 1.26 ± 0.0286 fold-change vs cycle 0 and the binding signal [2] was 1.25 ± 0.0618 fold-change vs cycle 0.
ATTGAG gave a binding signal (SALL4 ZFC4 WT (HT-SELEX)) of 1.27 ± 0.0638 fold-change vs cycle 0, a binding signal [1] of 1.38 ± 0.0358 fold-change vs cycle 0 and a binding signal [2] of 1.36 ± 0.122 fold-change vs cycle 0.
